Assay results taken from publication PMC10668032, “Altered binding affinity of SIX1-Q177R correlates with enhanced WNT5A and WNT pathway effector expression in Wilms tumor”.
In all, about 33,000 sequences were measured (“e-score”: median about -0.053, highest 2% from about 0.38 on). The full list was thinned out, with the highest values kept by preference.

The sequences below were run against T1, SIX1 homeodomain (reference allele) (human, UniProt Q15475 108-198) (assay: universal protein binding microarray; Universal all-10-mer PBM (8x60K, AMADID 030236), 300 nM GST-tagged protein, Alexa Fluor 488 anti-GST; buffer, salt, pH and temperature not stated (as in Berger); high values mean tight binding). Conditions: protein: ivt; tags: N-terminal GST; dsDNA, one strand shown.
T1 sequence: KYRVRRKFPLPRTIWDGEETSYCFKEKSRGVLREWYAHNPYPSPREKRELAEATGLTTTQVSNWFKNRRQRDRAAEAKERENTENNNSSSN
Procedure, shortened: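 Homeodomains fused to GST were made by in vitro transcription/translation and measured by anti-GST western blot with a recombinant GST standard curve. At 300 nM final concentration, they were applied in duplicate to universal 'all 10-mer' protein binding microarrays (8×60K format).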

Sequence | binding signal [E-score]
TATCAAGA | 0.302 ± 0.0583
AAGTATTA | 0.254 ± 0.109
ACGATCAT | 0.186 ± 0.0246
GTATATAA | 0.245 ± 0.0101
AAAGTATA | 0.173 ± 0.149
ACAATACG | 0.25 ± 0.0363
AGATCCGC | 0.333 ± 0.0252
TAATCCTA | 0.215 ± 0.0252
CCGATAGC | 0.329 ± 0.00875
AACAGATC | 0.2 ± 0.0405
GTGTGTGA | 0.174 ± 0.0383
ACGGGATA | 0.376 ± 0.00774
GCATACTA | 0.22 ± 0.00291
AATCCCTA | 0.185 ± 0.0203
ATCGCTGG | 0.23 ± 0.00422
AGTGACAC | 0.354 ± 0.0169
ATGAGATG | 0.243 ± 0.00629
ATACGGAT | 0.4254 ± 0.00356
CTAGATAG | 0.197 ± 0.0328
ATGGGATA | 0.36 ± 0.00494
GGGATACC | 0.455 ± 0.0274
CCGCGATC | 0.354 ± 0.0349

Sequence | binding signal [E-score]
CGTATATC | 0.336 ± 0.0303
GCGACCGA | 0.151 ± 0.024
GAGTATCC | 0.4205 ± 0.00087
GGCATATA | 0.29 ± 0.00948
CTGATACA | 0.404 ± 0.00574
CTTGTATC | 0.266 ± 0.0293
AGATACAG | 0.246 ± 0.0181
TAAGATCA | 0.293 ± 0.0543
TACTCGGA | 0.162 ± 0.0415
ATACGCTG | 0.268 ± 0.0386
GTAGATCA | 0.29 ± 0.0141
ATCACCAG | 0.166 ± 0.0324
ACTATATC | 0.367 ± 0.0339
CATCCCCC | 0.199 ± 0.0656
GGGATCAC | 0.445 ± 0.0186
AGGTGTAC | 0.182 ± 0.0154
ATACGGAA | 0.218 ± 0.0296
CGCCTATC | 0.218 ± 0.0337
ATACATGA | 0.231 ± 0.0327
GATAATCC | 0.34 ± 0.0479
ACCACACC | 0.174 ± 0.038
CCCGATCG | 0.323 ± 0.0723

Sequence | binding signal [E-score]
CAAGTATC | 0.378 ± 0.0659
ACCCGACA | 0.239 ± 0.0574
CATCCTAC | 0.157 ± 0.0313
AATGATAT | 0.44 ± 0.0479
TGTATTAA | 0.275 ± 0.027
ACATTGAT | 0.154 ± 0.01
GATCACGC | 0.317 ± 0.0237
GATGGGGA | 0.191 ± 0.049
CTGTGATC | 0.328 ± 0.00414
ACTTGATA | 0.374 ± 0.0379
CGATCGCC | 0.257 ± 0.026
AATCCGGC | 0.228 ± 0.0229
CTTACACC | 0.203 ± 0.0268
ACGATCCA | 0.284 ± 0.0277
CGGGGATA | 0.413 ± 0.0228
GATCCCAC | 0.379 ± 0.0379
TATCGCGA | 0.395 ± 0.0175
AAGCCGGA | 0.159 ± 0.0672
GATCGGTA | 0.3365 ± 0.000728
GGATCTCA | 0.298 ± 0.0172
TATTATGA | 0.207 ± 0.134
CTGATATA | 0.358 ± 0.0287

Sequence | binding signal [E-score]
ATGGTATC | 0.469 ± 0.00713
GCGATCCA | 0.345 ± 0.0824
GATCCTAC | 0.32 ± 0.0262
GATTATCC | 0.329 ± 0.00414
TCCATACA | 0.166 ± 0.0645
TAGATATA | 0.323 ± 0.076
AGCAGTAT | 0.313 ± 0.00754
GAGCTGGA | 0.177 ± 0.0153
AATGATCG | 0.152 ± 0.117
AGGGATCC | 0.386 ± 0.0382
AGGATAAG | 0.181 ± 0.0696
ATCACCCG | 0.397 ± 0.0282
GATCAGCC | 0.293 ± 0.0341
ACCTATCA | 0.336 ± 0.0088
CGGTGTGA | 0.204 ± 0.0905
TATACATA | 0.246 ± 0.0104
GTGGATCA | 0.4 ± 0.0347
CGGATACC | 0.476 ± 0.00619
AGGATCGA | 0.289 ± 0.0472
ATGATATG | 0.472 ± 0.0175
AGTGATCA | 0.313 ± 0.0131
AGGGATAT | 0.45 ± 0.0188

Sequence | binding signal [E-score]
GAAGATCC | 0.297 ± 0.0273
ATATCGTA | 0.402 ± 0.0509
AGGAATCC | 0.197 ± 0.00841
ACATATAC | 0.244 ± 0.0208
ATATCATA | 0.442 ± 0.0274
CTATAATA | 0.259 ± 0.0899
ACAGTGAT | 0.199 ± 0.0229
ACGATCAG | 0.1967 ± 0.000827
AGATCCCG | 0.302 ± 0.0627
CTTATCCC | 0.235 ± 0.0469
ACTAGGAT | 0.187 ± 0.0427
ACTATCTA | 0.154 ± 0.0178
ATATGAAT | 0.19 ± 0.0448
TACCCCCA | 0.243 ± 0.0116
GTATACGA | 0.308 ± 0.0266
ATCCGCTG | 0.305 ± 0.0121
ATACTTAA | 0.19 ± 0.132
ATATCTAC | 0.387 ± 0.0445
AATTGATA | 0.344 ± 0.0859
ACCCGATA | 0.4 ± 0.0453
CTGAGATC | 0.253 ± 0.0174
ATCACCAC | 0.262 ± 0.0152
